Here are results for 28 molecules from PubChem BioAssay (EPA / NIEHS).

The source holds several records for some structures; these can differ, active in one and inactive in another. Calls of active or inactive are those of the source. How the source made its calls: active means hit-call score of the fitted dose curve at least 0.9, where 1 is the maximum; inactive means score below 0.9.

This experiment can be described thus: APR_HepG2_MitoMass_24hr: Apredica 24-hour HepG2 Assay for Mitochondrial Mass (AID 2282912). The following applies: high-content imaging, actives raise or lower the signal. The procedure: APR_HepG2_24hr is a cell-based, multiplexed-readout assay that uses HepG2, a human liver cell line, with measurements taken at 24 hours after chemical dosing in a 384-well plate.APR_HepG2_MitoMass_24hr is one of 10 assay component(s) measured or calculated from the APR_HepG2_24hr assay. It is designed to make measurements of cell phenotype, a form of morphology reporter, as detected with fluorescence intensity signals by HCS Fluorescent Imaging technology.Data from the assay component APR_HepG2_MitoMass_24hr was analyzed into 1 assay endpoint. This assay endpoint, APR_HepG2_MitoMass_24hr, was analyzed with bidirectional fitting relative to DMSO as the negative control and baseline of activity. Using a type of morphology reporter, gain or loss-of-signal activity can be used to understand changes in the signaling. Furthermore, this assay endpoint can be referred to as a primary readout, because this assay has produced multiple assay endpoints where this one serves a signaling function. To generalize the intended target to other relatable targets, this assay endpoint is annotated to the cell morphology intended target family, where the subfamily is organelle conformation.
Cells were treated with dimethyl sulfoxide (DMSO) as a solvent control at a final concentration of 0.5% v/v or with compounds in DMSO with a resulting final DMSO concentration of 0.5% v/v. Compound treatment was done at concentrations of 0.39, 0.78, 1.56, 3.12, 6.24, 12.5, 25, 50, 100, and 200 uM in duplicate on each plate. Cells were treated with compounds for 1, 24, or 72 hr. Carbonyl […] m-chloro-phenylhydrazone (CCCP) and taxol were used as positive controls for mitochondrial function and cytoskeletal stability, respectively; DMSO served as the negative control for this experiment. Cells were fixed by the direct addition of 50 uL formaldehyde in Hank's Balanced Salt Solution (HBSS) to a final concentration of 3.7%. After incubation in the fixation medium for 30 min at room temperature (293-298 K), cells were rinsed twice with HBSS and treated with cell permeabilization buffer (16 uL of 0.5% Triton X-100) for 10 min at room temperature (293-298 K) before labeling. For mitochondrial membrane potential and mitochondrial measurements, pre-fixed cells were incubated with 50 uL of MitoTracker Red CMXRos (Invitrogen) at a concentration of 250 nM for 30 min before fixation. In the remaining cases, post-fixed cells were labeled by incubation with a multiplexed mixture of primary antibodies in HBSS for 60 min at room temperature (293-298 K) to detect immunoreactivity of c-Jun (1:500), phospho-histone H3 (1:100), phospho-histone H2A.x (1:200), p53 (1:400), alpha-tubulin (1:200) and Hoechst 33342 (2 ug/mL). Cells were labeled for multiplexed imaging on two separate plates: a) Hoechst 33342, MitoTracker Red, phospho-histone H3, and alpha-tubulin, and b) Hoechst 33342, phospho-histone H2A.x, and c-Jun. A final rinse with HBSS (50 uL) was performed before analysis. The primary and secondary antibodies for the proteins were phospho-histone H3 (rabbit anti-phospho-histone H3 and FITC-donkey anti-rabbit IgG), phospho-histone H2A.x (mouse anti-phospho-histone H2A.x and FITC-donkey anti-mouse IgG), c-Jun (rabbit anti-phospho-c-Jun and Cy3-donkey anti-rabbit IgG), p53 (sheep anti-p53 and Cy5-donkey anti-sheep IgG), alpha-tubulin (mouse anti-alpha-tubulin and Cy5-donkey anti-mouse IgG). These antibodies are available as the CellCiphr HepG2 assay kit (Millipore).Digital images of each well were captured using a Cellomics ArrayScan VTI (Thermo Scientific Cellomics) (0.8 NA objective, 0.63x optical coupler, and XF-93 filter set) at 20x magnification. The images were acquired using the autofocus feature of the ArrayScan instrument, which entails the following steps. First, the camera focuses on channel 1 (Hoechst 33342), where nuclei are identified. Second, a Z offset of 1 um is used for capturing mitochondria (MitoTracker Red). […]
Take `CC(=O)[O][Hg][c]1ccccc1`: the molecule was called inactive.

Regarding `CC(C)(OO)c1ccccc1`, the result was inactive.

With `Oc1cccc2cccnc12`, the molecule was called inactive.

In the case of `C[C@@H]1C[C@@H]([C@H](O)CC2CC(=O)NC(=O)C2)C(=O)[C@@H](C)C1`, the molecule was classed as inactive.

In the case of `C=CC(=O)OCCCCCC(C)C`, the call was inactive.

In the case of `Cn1sc(Cl)cc1=O`, the half-maximal activity concentration (AC50) was 117 µM (active).

For the molecule `CCCCCCCCc1ccc(O)cc1`, the call was inactive.

In the case of `NC(=O)O`, the AC50 is 59.3 µM (active).

Consider `ClCC(Cl)CCl`, for which the molecule was called inactive.

For `C=C(C)C(=O)[O][Sn]([CH2]CCC)([CH2]CCC)[CH2]CCC`, the concentration at half-maximal activity (AC50) was 0.226 µM (active).

Take `O=C(O)C(F)(F)C(F)(F)C(F)(F)C(F)(F)C(F)(F)C(F)(F)C(F)(F)C(F)(F)C(F)(F)C(F)(F)F`: the AC50 is 76.3 µM (active).

As to `CC(C)(c1ccccc1)c1ccc(O)c(C(C)(C)c2ccccc2)c1`, the result was inactive.

As to `ClC1(Cl)C2(Cl)C3(Cl)C4(Cl)C(Cl)(Cl)C5(Cl)C3(Cl)C1(Cl)C5(Cl)C24Cl` (centres undefined), the outcome was inactive.

For `O=C(O)C(Cl)(Cl)Cl`, the molecule was called inactive and the concentration at half-maximal activity (AC50) was 161 µM (active).

For `O=C1C2(Cl)C3(Cl)C4(Cl)C(Cl)(Cl)C5(Cl)C3(Cl)C1(Cl)C5(Cl)C24Cl` (centres undefined), the molecule was classed as inactive.

On to `O=c1[nH]c(=O)[nH]c(=O)[nH]1`, for which the molecule was called inactive.

`CN(C)N=O`: the molecule was classed as inactive.

Turning to `C[C@]12CCC(=O)C[C@@H]1CC[C@@H]1[C@@H]2CC[C@]2(C)[C@@H](O)CC[C@@H]12`, the result was inactive.

Take `CCC(=O)C(CC(C)N(C)C)(c1ccccc1)c1ccccc1` (centres undefined): the call was inactive.

Regarding `CC(C)(C)CC(C)(C)c1ccc(O)cc1`, the call was inactive.

In the case of `CCC(C)(C)c1ccc(O)c(C(C)(C)CC)c1`, the molecule was called inactive.

For `CC12CC1(C)C(=O)N(c1cc(Cl)cc(Cl)c1)C2=O` (centres undefined), the molecule was called inactive.

As to `CCN1CCC2(CC1)COc1cc3c(cc12)N(C(=O)c1ccc(-c2ccc(-c4nnc(C)o4)cc2C)cc1)CC3`, the concentration at half-maximal activity (AC50) is 7.43 µM (active).

For the molecule `CC(C)(C)c1cc(O)ccc1O`, the AC50 was 151 µM (active).

On to `COc1cc(-c2ccc(N)c(OC)c2)ccc1N`, for which the call was inactive.

`O=C(Nc1ccc2[nH]ccc2c1)c1cc2cc(F)ccc2n1Cc1cccc(F)c1`: the call was inactive.

Take `O=C(O)C(F)(F)C(F)(F)C(F)(F)C(F)(F)C(F)(F)C(F)(F)F`: the molecule was classed as inactive.

Consider `Cc1ccccc1N`, for which the call was inactive.

As a reminder, the AC50 is the midpoint of the concentration-response curve, whichever way the signal moves.
